HSF1 inh = HSF1 inhibitors in luciferase reporter cells, primary screen, cell-based, NIH3T3, luminescence; NIH3T3-HGL HSE-luciferase, MG132-induced, luminescence 8 h; active compounds read low; 300,000 compounds, 0.77% hits; AID 2098, 2009; activity change, negative = inhibition, % at 7.5 µM (by protocol);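 active means more than half of replicate wells show activity change below -50%, luminescence cut by over half; inconclusive means some wells, but at most half, below -50%; inactive means no replicate well below -50%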;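 further: luciferase reports HSF-1 transcriptional activity via heat shock element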
HSF1 activator = HSF-1 activators, primary screen, NIH3T3-HGL cells, MG132 stress, luminescence, single point; NIH3T3-HGL HSF-1 luciferase reporter, 8 h; 100% = twice DMSO control signal; activation, % at 9 µM; 300,000 compounds, 1.7% hits;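 active means mean replicate activation of at least 50% with a set share of replicates each reaching 50%; inconclusive means only one of those two conditions met; inactive means mean below 50% and too few replicates reaching it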
pCIP destab = p/CIP-EGFP fusion destabilizers, primary screen, fluorescence, F442A cells | decrease of EGFP signal, % at 10 µM | 16 h | 290,000 compounds, 0.01% hits;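 active means EGFP signal decrease of at least 30% at 10 µM or well 3 SD below plate mean, unless failing retest; inactive means the rest, including hits failing retest or dose response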
Hsp70 activator = Hsp70 transcriptional activators, primary screen, cell-based, HeLa, Hsp70 promoter luciferase, luminescence, 10 µM; HeLa Hsp70 promoter luciferase reporter; scaled: vehicle 0, proteasome-inhibitor control 100%; activation, % at 10 µM; 200,000 compounds, 0.04% hits; AID 1203, 2008;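 active means activation above the mean across all tested compounds plus 3 SD, cutoff set per campaign, cut at about 5.5% in these data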
NALP1 inh = NALP1 inflammasome inhibitors in reconstituted yeast, colorimetric, S. cerevisiae, triplicate retest | inhibition, % at 10 µM | AID 2071, 2009 | S. cerevisiae NALP1/ASC/caspase-1 growth, X-gal OD620, 72 h | 280,000 compounds, 0.61% hits; in the data active means inhibition mostly above about 24%, no sharp cut-off; inactive means mostly below about 32%
HSP90 inh = HSP90 inhibitors, primary screen, cell lysate, luminescence. Heat shock protein HSP 90 (rabbit reticulocyte lysate; luciferase refolding). Rabbit reticulocyte lysate, luciferase refolding luminescence, 3 h. inhibition, % at 5.6 µM. 290,000 compounds, 0.91% hits;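 active means inhibition above the screen-wide mean plus 3 SD, computed separately per campaign, cut at about 16% in these data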;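 further: inhibitors lower the luminescence because luciferase stays unfolded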
Hits are given with their value; i = inactive; ? = inconclusive; nt = not tested or not shown. In the library only some 3.8% were active in any assay of this set; here they are far more common.

SMILES	HSF1 inh	HSF1 activator	pCIP destab	Hsp70 activator	NALP1 inh	HSP90 inh
CCSc1nnc([C@H](Cc2c[nH]c3ccccc23)NC(=O)OC(C)(C)C)o1	i	59	i	i	i	i
COC(=O)c1ccc(NC(=O)CSC2=NC(=O)C(c3ccccc3)C(=O)N2)cc1 (configuration not stated)	i	i	i	i	i	i
CCCCC1(C(=O)OCC)CC(CSC(=N)N)OC1=O (configuration not stated)	i	i	i	i	i	i
CCN(CC)S(=O)(=O)c1cccc(NC(=O)CCNC(=O)NC23CC4CC(CC(C4)C2)C3)c1	-65.7	i	nt	nt	nt	nt
CCCOc1ccc(CNC(=O)C2CCN(C(=O)N3CCOc4ccccc43)CC2)cc1	i	i	i	nt	i	i
CCCN(CC(=O)Nc1ccccc1C)C(=O)c1ccc(NC2CC2)c([N+](=O)[O-])c1	i	i	nt	nt	nt	nt
O=C(/C=C/c1ccc(Cl)cc1)NC(=S)Nc1ccc(NC(=O)c2ccco2)cc1	i	64	i	i	i	i
O=C(CNc1cccc(S(=O)(=O)N2CCOCC2)c1)Nc1ccc(C(F)(F)F)cc1	i	i	nt	nt	nt	nt
COC(=O)C1=C(C(=O)OC)[C@@H]2N(Cc3ccccc3)c3ccccc3[C@@]23C[C@@H](C(=O)OC)N(C(C)=O)C3=N1	i	i	i	nt	nt	nt
Cc1ccc(OCc2ccc(C(=O)NN)o2)cc1C	i	i	i	nt	i	i
CCOC(=O)/C=C(/C)N1N=C(c2ccc(OC)cc2)CC1c1cccc([N+](=O)[O-])c1 (configuration not stated)	i	59	i	i	nt	i
CC1=Nc2ccccc2/C1=C/c1nc(-c2ccc(C)s2)oc1O	i	58.3	i	i	i	i
Cc1ccc(CN(C)C(=O)C2CCC(=O)N(CCc3ccccc3)C2)o1 (configuration not stated)	i	194.8	i	nt	i	i
COc1ccc(C(NC(=O)CN2CCCCCC2)c2ccc(OC)cc2)cc1	i	i	i	nt	i	i
CCOCCCNC(=O)c1cc(C)nn1-c1ccccc1	-72	i	i	i	i	i
CC1CCc2cc(F)cc3c(=O)c(C(=O)O)cn1c23 (configuration not stated)	i	i	i	i	102	i
CN(CC(=O)Nc1cccc(F)c1)C(=O)COc1cccc2c1OC(C)(C)C2	i	i	i	nt	32	i
O=C(CC1SC(=NCCc2ccccc2)N(/N=C/c2cccs2)C1=O)Nc1ccc(Cl)cc1 (configuration not stated)	i	68.6	i	i	i	i
CC1CCCCN1C(=O)COc1ccccc1F (configuration not stated)	i	56	i	i	i	i
O=C(Nc1nc(-c2ccc(Cl)s2)cs1)c1ccco1	i	66.8	i	i	i	i
C/C(=N\Nc1nc2ccccc2[nH]1)c1ccc2c(c1)OCO2	i	i	i	i	i	i
C=CCc1cccc(CNc2nc3ccccc3n2C)c1O	i	i	i	nt	i	i
Clc1ccccc1CSc1nnc(-c2ccccn2)n1Cc1ccco1	i	120	i	i	i	i
FC(F)(F)c1cc(-c2cccs2)nc2nc(N3CCOCC3)sc12	i	i	i	i	i	i
NC(=O)c1ccsc1NC(=O)c1cccs1	i	i	nt	i	nt	i
SMILES	HSF1 inh	HSF1 activator	pCIP destab	Hsp70 activator	NALP1 inh	HSP90 inh
CCC(c1nnnn1Cc1ccccc1)N(Cc1ccco1)Cc1cc2cc(OC)ccc2[nH]c1=O (configuration not stated)	i	i	i	i	i	i
CCOC(=O)C1=C(C)N(CCC(=O)O)C(=O)NC1c1ccccc1Cl (configuration not stated)	-77	i	nt	nt	nt	nt
Cc1[nH]c2ccccc2c1C(=O)CSC(=S)N1CCCCC1	i	54.4	i	i	i	i
Cc1nn(-c2ccccc2)c(C)c1/C=N\NS(=O)(=O)c1ccc(Cl)cc1	i	i	i	i	i	i
Cc1cc([N+](=O)[O-])ccc1NC(=O)c1csc(C)c1C	i	53	i	nt	i	i
COc1ccccc1N1CCN(Cc2cc(Br)c(O)c3ncccc23)CC1	-80	i	i	i	i	i
NC(N)=NN=C1c2ccccc2-c2ccccc21	i	i	i	nt	i	i
CCc1ccccc1N(CC(=O)NCc1ccco1)C(=O)CCC(=O)Nc1ccccn1	-70.4	i	i	nt	i	i
O=C1CC(c2ccccc2)CC(O)=C1C=Nc1cccc(Cl)c1 (configuration not stated)	i	120	i	i	i	i
C(=N\Nc1nc2ccccc2s1)/c1ccccn1	-86.7	i	i	nt	i	85.6
COc1ccc(S(=O)(=O)N2CCCC(C(=O)NC3CCCCC3)C2)cc1 (configuration not stated)	i	i	i	i	33.6	i
Cc1cc(C(=O)CSc2nc3ccccc3c(=O)[nH]2)c(C)n1CC1CCCO1 (configuration not stated)	i	58.8	i	i	i	i
COc1ccc(O)c(C(=O)c2cnn(-c3ccccc3)c2)c1	i	i	i	nt	i	i
CC(=O)N1CCc2cc(S(=O)(=O)NC(Cc3ccccc3)C(=O)NC3CCCCCC3)ccc21 (configuration not stated)	i	54	i	i	i	i
O=C(Nc1c2c(nn1-c1ccc([N+](=O)[O-])cc1)CS(=O)(=O)C2)c1ccco1	i	i	i	nt	i	i
Cc1ccccc1S(=O)Cc1ccc(C(=O)N2CCN(C(=O)c3ccco3)CC2)o1 (configuration not stated)	i	i	i	nt	i	i
CCCCc1ccccc1NC(=S)NC1CCCC1	i	i	i	nt	i	i
COC(=O)c1ccc(NC(=O)c2ccc(NS(=O)(=O)c3cccc4cccnc34)cc2)cc1	i	i	i	nt	i	17
CCOC(=O)N1c2ccccc2C=CC1OCC (configuration not stated)	i	i	i	i	i	i
CCOC(=O)CCCNC(=O)CSc1nnc(-c2ccccc2)c(-c2ccccc2)n1	i	i	i	nt	i	i
CC1CCc2nc(NC(=O)C3CCCO3)sc2C1 (configuration not stated)	i	i	i	i	32.9	i
O=C(CNS(=O)(=O)c1cccc(Br)c1)NCCCc1ccccc1	i	i	i	nt	i	i
Cc1ccc(NC(=O)c2ccc(Cn3cc(Br)cn3)o2)cc1	i	226	i	i	i	i
CC1Oc2ccccc2N(CC(=O)NCc2ccccc2)C1=O (configuration not stated)	-87.6	i	i	i	i	i
C=CCNC(=S)NNC(=O)c1cccn(Cc2ccc(Cl)c(Cl)c2)c1=O	i	81	i	i	i	i
COc1ccc(CNC(=O)C2CCCN(Cc3nc(-c4cccc(C)c4)oc3C)C2)cc1 (configuration not stated)	i	i	i	i	28.3	i
COc1cccc(NC(=O)CN2C(=O)COc3ccc(S(=O)(=O)N4CCC(C)CC4)cc32)c1	i	86.4	i	nt	i	i
COc1cccc(Oc2ccc3nnc(C(F)(F)F)n3n2)c1	i	i	i	i	i	i
Cc1ccc2sc(NC(=O)CSc3nc(C)cc(C)c3C#N)nc2c1	i	i	i	i	i	i
